# Test results reported in PubChem BioAssay AID1259420 (Broad Institute, 2018).
# Values joined by “and” are separate entries in the source; they are usually repeats but may differ in a detail not shown here. Equal values may be shown once. The whole screen tested about 1,000 compounds, of which about 250 (25%) were called active. Roughly 31% stayed inconclusive and do not appear here. Only a sample is shown. Measured potencies and affinities stand elsewhere. Unmarked numbers belong to inactive results. The rule behind the calls is not given here. Numbered stars: 1 amine (or outer) side, 2 acyl side, 3 side chain; on linkers, the order of the positions; unused ones are H or OH. Bridge positions count the residues as written; N and C are the ends. Square brackets hold non-standard residues; d marks the D form. Peptide text beside a SMILES is read from it. * marks the point of attachment. ξ: configuration not given here. pTerphenylCO(4''-OnC5H11) = CCCCCOc1ccc(-c2ccc(-c3ccc(C(=O)*)cc3)cc2)cc1; ξOrn(4,5-diOH) = O=C(C(CC(O)C(O)N[*:3])N[*:1])[*:2]; ξhTyr(βξ-OH,γξ-OH) = NC(C(=O)O)C(O)C(O)c1ccc(O)cc1; ξPro(3ξ-OH,4ξ-Me) = CC1CNC(C(=O)O)C1O; Hyp = O=C(O)[CH]1C[CH](O)CN1
# Experiment: T. gondii intracellular growth, IFN-gamma absent, dose response, cell-based (AID 1259420);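 note: host cells were HeLa; final incubation lasted 72 hours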
# Settings: Toxoplasma gondii growth in host cells, no IFN-gamma
smiles,measurement,setting,value
COc1cccc(-c2nn(CC3CC3)c3c2[C@@H]2CN(Cc4ccccc4)C[C@@H]2C3)c1,max activity,at 19.5 µM unless noted,19.1%
Cc1ccc(Cl)cc1N(CC(=O)Nc1c(F)cccc1F)S(C)(=O)=O,max activity,at 19.5 µM unless noted,8.21% [at 1.2 µM]
CC(=O)NCC(=O)N1CCC2(CC1)CC(c1ccccc1)C(=O)N2 (configuration not stated),max activity,at 19.5 µM unless noted,-12.4% [at 10 µM]
CN(C)CCO[C@@H]1CN(C(=O)Cc2ccsc2)[C@H]2CCCO[C@@H]12,max activity,at 19.5 µM unless noted,-11.4% [at 10 µM]
CN1CCN(C(=O)Cc2ccsc2)Cc2cccnc21,max activity,at 19.5 µM unless noted,-16.3% [at 2.6 µM]
Cc1ccsc1C(=O)N1CCc2nc(-c3cnn(C)c3)nc(NC(C)C)c2C1,max activity,at 19.5 µM unless noted,-6.87%
Cc1ccccc1-c1ccc([C@@H]2[C@H]3CN(C(=O)c4ccncc4)CC(=O)N3[C@H]2CO)cc1,max activity,at 19.5 µM unless noted,7.3% [at 5 µM]
CN1[C@@H]2Cn3c(ccc(/C=C/c4ccccc4)c3=O)[C@H]1[C@@H](C(=O)NC1Cc3ccccc3C1)[C@@H]2CO,max activity,at 19.5 µM unless noted,-16.6% [at 2.6 µM]
Cc1cnn(C(C)C(=O)N2CCc3[nH]nc(-c4ccc(F)c(F)c4)c3C2)c1 (configuration not stated),max activity,at 19.5 µM unless noted,14% [at 0.16 µM]
Nc1ccc(S(=O)(=O)NC(=O)c2ccccc2)cc1,max activity,at 19.5 µM unless noted,6.39% [at 0.3 µM]
CO[C@H]1CCN(c2ccc(C)nn2)[C@H]1Cc1cnn(C)c1,max activity,at 19.5 µM unless noted,46.8%
C[C@]12CCC3=C4CCC(=O)C=C4CC[C@H]3[C@@H]1CC[C@@]2(O)CC#N,max activity,at 19.5 µM unless noted,-3.24% [at 0.3 µM]
C=CCO[C@@H]1CCN(c2cc(OC)ncn2)[C@H]1Cc1cnn(C)c1,max activity,at 19.5 µM unless noted,-8.84% [at 5 µM]
Cc1nnc(N2C[C@@H](Oc3ncccc3F)[C@@H]3OCCC[C@@H]32)s1,max activity,at 19.5 µM unless noted,-11.4% [at 0.16 µM]
Cc1ccc(-c2cc(C(F)(F)F)nn2-c2ccc(S(N)(=O)=O)cc2)cc1,max activity,at 19.5 µM unless noted,-6.96% [at 0.08 µM]
CCCNC(=O)C[C@H]1CC[C@@H]2[C@H](COC[C@H](O)CN2C(=O)Nc2ccc(Cl)c(Cl)c2)O1,max activity,at 19.5 µM unless noted,22.5%
COc1ccc(CN2C[C@@H]3C[C@H](C(=O)Nc4ccccc4)[C@@H](C2)O3)cc1,max activity,at 19.5 µM unless noted,24.7%
CCCNC(=O)[C@@H]1[C@@H](CO)[C@@H]2Cn3c(ccc(C4=CCCCC4)c3=O)[C@@H]2N1Cc1ccccc1F,max activity,at 19.5 µM unless noted,15.2%
O=C(c1ccc[nH]1)N1CCC2(CC1)COCCN(c1ncccn1)C2,max activity,at 10 µM,-14%
same,max activity,at 19.5 µM,9.97%
CC(C)CCN1Cc2c(C(=O)NC3CCCCC3)ncn2-c2ccccc2S1(=O)=O,max activity,at 19.5 µM unless noted,17.3%
CO[C@@H]1CCN(c2ncccn2)C[C@@H]1Cc1cccc(C)c1,max activity,at 19.5 µM unless noted,13.3%
"CCCCCOc1ccc(-c2ccc(-c3ccc(C(=O)NC4CC(O)C(O)NC(=O)C5C(O)C(C)CN5C(=O)C(C(C)O)NC(=O)C(C(O)C(O)c5ccc(O)cc5)NC(=O)C5CC(O)CN5C(=O)C(C(C)O)NC4=O)cc3)cc2)cc1 (stereo not drawn) ({pTerphenylCO(4''-OnC5H11)}-[ξOrn(4,5-diOH)]T[Hyp][ξhTyr(βξ-OH,γξ-OH)]T[ξPro(3ξ-OH,4ξ-Me)]; lactam 1-C; configuration not given here)",max activity,at 19.5 µM unless noted,7.96% [at 0.6 µM]
O=C1N(c2ccccc2)c2ccccc2C1(Cc1ccncc1)Cc1ccncc1,max activity,at 19.5 µM unless noted,-9.88% [at 5 µM]
C/C=C/c1ccc(C2[C@H]3CNC[C@@H]2N3S(=O)(=O)c2ccccc2C)cc1 (some centres not stated),max activity,at 19.5 µM unless noted,20.6%
O=C(C[C@H]1CC[C@H]2[C@@H](COC[C@@H](O)CN2Cc2cc(F)ccc2F)O1)NCc1ccc(Oc2ccccc2)cc1,max activity,at 19.5 µM unless noted,24%
O=C(C[C@H]1CC[C@@H]2[C@H](COC[C@@H](O)CN2Cc2ccc(Oc3ccccc3)cc2)O1)N1CCN(c2ccccc2)CC1,max activity,at 19.5 µM unless noted,17.6%
O=C(C[C@@H]1CC[C@@H]2[C@H](COC[C@H](O)CN2S(=O)(=O)c2ccccc2F)O1)N1CCC(Cc2ccccc2)CC1,max activity,at 19.5 µM unless noted,-4.67% [at 0.3 µM]
O=C(C[C@@H]1CC[C@H]2[C@@H](COC[C@H](O)CN2Cc2ccc(Oc3ccccc3)cc2)O1)N1CCN(c2ccccc2)CC1,max activity,at 19.5 µM unless noted,-11.8% [at 1.2 µM]
O=C(C[C@H]1CC[C@H]2[C@@H](COC[C@H](O)CN2S(=O)(=O)c2ccccc2)O1)NCC1CCCCC1,max activity,at 19.5 µM unless noted,-7.1% [at 0.3 µM]
O=C(C[C@H]1CC[C@@H]2[C@H](COC[C@H](O)CN2Cc2cc(F)ccc2F)O1)NCc1ccc(Oc2ccccc2)cc1,max activity,at 19.5 µM unless noted,29.1% [at 10 µM]
CCCNC(=O)C[C@H]1CC[C@H]2[C@@H](COC[C@@H](O)CN2C(=O)Nc2ccc(Cl)c(Cl)c2)O1,max activity,at 19.5 µM unless noted,-10.6% [at 10 µM]
O=C(C[C@@H]1CC[C@@H]2[C@H](COC[C@@H](O)CN2C(=O)Nc2cc(Cl)cc(Cl)c2)O1)N1CCOCC1,max activity,at 19.5 µM unless noted,-20.4% [at 10 µM]
O=C(C[C@H]1CC[C@H]2[C@@H](COC[C@H](O)CN2Cc2ccc(Oc3ccccc3)cc2)O1)N1CCN(c2ccccc2)CC1,max activity,at 19.5 µM unless noted,19.6%
CCCNC(=O)[C@H]1[C@H](CO)[C@H]2Cn3c(ccc(C4=CCCCC4)c3=O)[C@H]2N1Cc1ccccc1F,max activity,at 19.5 µM unless noted,26.7%
CCC(=O)N1CC(=O)N2[C@@H](CO)[C@H](c3ccc(C#CCC(C)C)cc3)[C@@H]2C1,max activity,at 19.5 µM unless noted,-4.73% [at 2.6 µM]
Cn1cnc(S(=O)(=O)N2C[C@@H]3N[C@H](C2)C3c2ccc(-c3ccccc3F)cc2)c1 (some centres not stated),max activity,at 2.35 µM,9.35%
same,max activity,at 19.5 µM,18.7%
COc1cccc(-c2ccc(C3[C@@H]4CN(C(=O)C5CCCCC5)C[C@H]3N4)cc2)c1 (some centres not stated),max activity,at 19.5 µM unless noted,23.3%
CS(=O)(=O)N1C[C@@H]2N[C@H](C1)[C@@H]2c1ccc(-c2ccccc2)cc1,max activity,at 19.5 µM unless noted,14.6% [at 2.6 µM]
N#Cc1ccc(-c2ccc(C3[C@@H]4CN(S(=O)(=O)c5ccc(F)cc5)C[C@H]3N4)cc2)cc1 (some centres not stated),max activity,at 19.5 µM unless noted,31.5% and 12.6% and 34.4%
N#Cc1ccc(-c2ccc(C3[C@@H]4CN(C(=O)C5CCCCC5)C[C@H]3N4)cc2)cc1 (some centres not stated),max activity,at 19.5 µM unless noted,18.4%
COc1cc(CN2C[C@@H]3N[C@H](C2)C3c2ccc(-c3ccc(C#N)cc3)cc2)cc(OC)c1 (some centres not stated),max activity,at 19.5 µM unless noted,9.2% [at 10 µM]
COc1cccc(-c2ccc(C3[C@@H]4CN(Cc5ccccn5)C[C@H]3N4)cc2)c1 (some centres not stated),max activity,at 19.5 µM unless noted,36.5%
Cc1ccccc1-c1ccc(C2[C@@H]3CN(Cc4cncnc4)C[C@H]2N3)cc1 (some centres not stated),max activity,at 19.5 µM unless noted,-6.61% [at 10 µM]
O=C1CC2C(CCN2Cc2ccc(F)cc2)N1CCN1CCOCC1 (configuration not stated),max activity,at 19.5 µM unless noted,-8.01% [at 5 µM]
O=C(Cc1ccccn1)N1CC(=O)N2[C@H](C1)[C@@H](c1ccc(C#CCC3CCCC3)cc1)[C@@H]2CO,max activity,at 19.5 µM unless noted,30% [at 21 µM]
COC[C@H](N)C(=O)N1CCC(Cc2nnc(SC)n2C)CC1,max activity,at 19.5 µM unless noted,7.97% [at 0.16 µM]
CCCNC(=O)[C@@H]1[C@@H](CO)[C@@H]2Cn3c(ccc(/C=C/c4ccccc4)c3=O)[C@@H]2N1CC1CC1,max activity,at 19.5 µM unless noted,-5.81% [at 10 µM]
Cc1cccc(-c2ccc(C3[C@@H]4CN(C(=O)Nc5ccc(F)cc5)C[C@H]3N4)cc2)c1 (some centres not stated),max activity,at 19.5 µM unless noted,30.6% [at 10 µM]
O=S(=O)(c1ccc(F)cc1)N1C[C@@H]2N[C@H](C1)C2c1ccc(/C=C/c2ccccc2)cc1 (some centres not stated),max activity,at 19.5 µM unless noted,27.1%
C/C=C/c1ccc(C2[C@@H]3CN(S(=O)(=O)c4cccc(OC)c4)C[C@H]2N3)cc1 (some centres not stated),max activity,at 19.5 µM unless noted,-10.6% [at 0.16 µM]
CCCNC(=O)N1C[C@@H]2N[C@H](C1)C2c1ccc(-c2cccc(F)c2)cc1 (some centres not stated),max activity,at 19.5 µM unless noted,16.2% [at 21 µM]
O=C(NC1CCCC1)N1CCCCN2[C@H](CO)[C@@H](c3ccc(-c4cccnc4)cc3)[C@H]2C1,max activity,at 19.5 µM unless noted,9.08% [at 0.038 µM]
O=C(Nc1cccc(F)c1)N1CCCCN2[C@H](CO)[C@@H](c3ccc(C#Cc4cccnc4)cc3)[C@@H]2C1,max activity,at 19.5 µM unless noted,5.46% [at 5 µM]
O=C(c1cccc(F)c1)N1CCCCN2[C@H](C1)[C@@H](c1ccc(C#CC3(O)CCCC3)cc1)[C@@H]2CO,max activity,at 19.5 µM unless noted,13.2%
O=C(NC1CCCC1)N1CCCCN2[C@@H](CO)[C@H](c3ccc(-c4cccnc4)cc3)[C@@H]2C1,max activity,at 19.5 µM unless noted,11.1% [at 2.6 µM]
O=C(c1cccc(F)c1)N1CCCCN2[C@H](C1)[C@H](c1ccc(C#CC3(O)CCCC3)cc1)[C@@H]2CO,max activity,at 10 µM,-12.3%
same,max activity,at 21 µM,-8.26%
COCC#Cc1ccc([C@@H]2[C@H]3CN(C(=O)NC4CCCC4)CCCCN3[C@H]2CO)cc1,max activity,at 19.5 µM unless noted,30.5%
O=C(Nc1cccc(F)c1)N1CCCCN2[C@H](C1)[C@@H](c1ccc(C#Cc3cccnc3)cc1)[C@@H]2CO,max activity,at 0.3 µM,-7.31%
same,max activity,at 19.5 µM,-13.4%
CC(C)CC#Cc1ccc([C@@H]2[C@@H](CO)N3CCCCN(C(=O)Nc4ccccc4)C[C@@H]23)cc1,max activity,at 19.5 µM unless noted,7.18% [at 2.6 µM]
CNc1ncc(CN(C)C(=O)c2csc(C)n2)cn1,max activity,at 19.5 µM unless noted,-6.03% [at 5 µM]
Cc1cnc(N2C[C@@H](c3ccccc3)[C@@]3(CCNC3=O)C2)nc1,max activity,at 19.5 µM unless noted,67.2%
CC1(C)C2CCC1(CS(=O)(=O)O)C(=O)/C2=C\c1ccc(/C=C2/C(=O)C3(CS(=O)(=O)O)CCC2C3(C)C)cc1,max activity,at 19.5 µM unless noted,5.44%
Fc1ccccc1-c1ccc(C2[C@H]3CNC[C@@H]2N3CC2CC2)cc1 (some centres not stated),max activity,at 19.5 µM unless noted,11.6%
